# Laboratory results taken from article PMC7862700, “An all-to-all approach to the identification of sequence-specific readers for epigenetic DNA modifications on cytosine”.
# Assays:
# Test in all cases: DAPPL (digital affinity profiling via proximity ligation, sequencing); 10 mM Tris-HCl pH 7.5, 50 mM NaCl, 1 mM DTT, 4% glycerol, room temperature, 30 min; GST-TFs on glutathione beads, 16-mer random dsDNA library, 0.1% formaldehyde crosslink after washing; high values mean tight binding
# Details in all cases: protein: recombinant; tags: N-terminal GST; dsDNA, one strand shown
# SPIC = molecular target: T1, SPIC (Homo sapiens, UniProt Q8N5J4 1-248)
# T1 sequence: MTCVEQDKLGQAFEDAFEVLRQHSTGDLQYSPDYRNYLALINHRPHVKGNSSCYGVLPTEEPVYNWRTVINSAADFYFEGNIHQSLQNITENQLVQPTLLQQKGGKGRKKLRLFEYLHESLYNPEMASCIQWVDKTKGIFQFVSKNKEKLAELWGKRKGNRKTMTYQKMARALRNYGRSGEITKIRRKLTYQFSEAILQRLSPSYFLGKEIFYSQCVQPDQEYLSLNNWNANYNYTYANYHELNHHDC
# How it was run: (§1)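 After expression in yeast as GST fusions, human transcription factors were bound to glutathione beads, DNA-barcoded and mixed with a tag-only sample. The pools were incubated with 200 nmole of a 16-mer random double-stranded DNA library in Tris/NaCl/DTT/glycerol buffer (30 min, room temperature), washed and crosslinked with 0.1% formaldehyde. Proximity ligation with BsaI/T4 ligase ran for 1 h at 37 °C, before PCR amplification and sequencing on an Illumina NextSeq500. Binding signal is a hexamer's read frequency for a factor divided by its frequency for the tag-only sample.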
# ELK4 = molecular target: T2, ELK4 (Homo sapiens, UniProt P28324-2 1-405)
# T2 sequence: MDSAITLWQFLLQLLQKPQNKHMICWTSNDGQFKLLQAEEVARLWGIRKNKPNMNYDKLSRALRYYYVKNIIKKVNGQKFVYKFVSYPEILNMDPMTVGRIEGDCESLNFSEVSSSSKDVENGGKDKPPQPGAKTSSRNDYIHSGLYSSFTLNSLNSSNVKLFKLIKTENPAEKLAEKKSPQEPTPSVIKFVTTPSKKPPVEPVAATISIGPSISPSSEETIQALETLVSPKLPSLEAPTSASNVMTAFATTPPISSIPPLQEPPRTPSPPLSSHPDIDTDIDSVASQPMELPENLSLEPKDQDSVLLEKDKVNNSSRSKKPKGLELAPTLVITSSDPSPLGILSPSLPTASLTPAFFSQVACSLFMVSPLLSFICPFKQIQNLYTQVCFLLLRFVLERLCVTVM
# How it was run: as §1
# GABPA = molecular target: T3, GABPA (Homo sapiens, UniProt Q06546 1-454)
# T3 sequence: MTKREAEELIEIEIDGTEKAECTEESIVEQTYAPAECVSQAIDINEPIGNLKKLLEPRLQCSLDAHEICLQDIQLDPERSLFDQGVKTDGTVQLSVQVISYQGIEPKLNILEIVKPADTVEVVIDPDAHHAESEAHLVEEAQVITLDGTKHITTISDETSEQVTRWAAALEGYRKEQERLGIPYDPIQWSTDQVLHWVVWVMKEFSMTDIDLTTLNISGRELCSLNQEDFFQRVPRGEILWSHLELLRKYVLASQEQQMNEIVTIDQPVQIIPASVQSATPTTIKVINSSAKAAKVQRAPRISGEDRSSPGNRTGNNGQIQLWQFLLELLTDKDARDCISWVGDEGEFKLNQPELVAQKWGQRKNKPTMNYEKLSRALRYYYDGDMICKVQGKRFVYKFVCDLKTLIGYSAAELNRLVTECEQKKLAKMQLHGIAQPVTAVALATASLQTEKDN
# How it was run: as §1
# ERG = molecular target: T4, ERG (Homo sapiens, UniProt P11308 1-479)
# T4 sequence: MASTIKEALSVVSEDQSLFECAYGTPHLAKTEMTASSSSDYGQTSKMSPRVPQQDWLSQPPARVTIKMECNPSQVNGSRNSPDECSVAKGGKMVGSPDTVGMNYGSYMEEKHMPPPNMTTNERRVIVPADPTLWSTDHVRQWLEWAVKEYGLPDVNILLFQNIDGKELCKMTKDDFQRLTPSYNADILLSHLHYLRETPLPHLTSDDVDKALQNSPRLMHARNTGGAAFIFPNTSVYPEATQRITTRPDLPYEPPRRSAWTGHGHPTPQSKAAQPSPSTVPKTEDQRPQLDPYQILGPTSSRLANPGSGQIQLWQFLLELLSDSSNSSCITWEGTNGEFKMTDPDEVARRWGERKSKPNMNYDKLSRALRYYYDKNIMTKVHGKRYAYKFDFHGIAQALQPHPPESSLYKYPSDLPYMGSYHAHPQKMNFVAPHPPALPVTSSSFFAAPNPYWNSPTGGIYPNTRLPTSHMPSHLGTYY
# How it was run: as §1
# ELF1 = ELF1 (Homo sapiens, UniProt P32519 1-619)
# ELF1, sequence (P32519 whole entry): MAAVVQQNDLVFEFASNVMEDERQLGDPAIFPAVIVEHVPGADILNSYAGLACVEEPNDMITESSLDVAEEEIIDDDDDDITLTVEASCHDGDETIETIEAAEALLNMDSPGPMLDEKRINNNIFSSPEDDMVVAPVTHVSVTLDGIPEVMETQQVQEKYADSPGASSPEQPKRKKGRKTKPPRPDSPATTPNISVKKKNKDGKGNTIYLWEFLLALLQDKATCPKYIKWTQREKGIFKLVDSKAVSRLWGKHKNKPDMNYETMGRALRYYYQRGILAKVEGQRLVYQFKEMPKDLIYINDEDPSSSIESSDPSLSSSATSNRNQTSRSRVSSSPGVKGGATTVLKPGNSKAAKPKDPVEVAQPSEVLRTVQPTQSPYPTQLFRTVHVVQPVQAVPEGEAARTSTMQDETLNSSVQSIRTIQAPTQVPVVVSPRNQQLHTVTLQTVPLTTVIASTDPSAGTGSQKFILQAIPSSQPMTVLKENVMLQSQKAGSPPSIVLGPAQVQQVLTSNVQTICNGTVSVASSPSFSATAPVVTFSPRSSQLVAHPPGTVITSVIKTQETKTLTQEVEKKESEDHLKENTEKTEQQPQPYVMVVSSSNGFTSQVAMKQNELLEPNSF
# How it was run: as §1
# ELF4 = ELF4 (Homo sapiens, UniProt Q99607 1-663)
# ELF4, sequence (Q99607 whole entry): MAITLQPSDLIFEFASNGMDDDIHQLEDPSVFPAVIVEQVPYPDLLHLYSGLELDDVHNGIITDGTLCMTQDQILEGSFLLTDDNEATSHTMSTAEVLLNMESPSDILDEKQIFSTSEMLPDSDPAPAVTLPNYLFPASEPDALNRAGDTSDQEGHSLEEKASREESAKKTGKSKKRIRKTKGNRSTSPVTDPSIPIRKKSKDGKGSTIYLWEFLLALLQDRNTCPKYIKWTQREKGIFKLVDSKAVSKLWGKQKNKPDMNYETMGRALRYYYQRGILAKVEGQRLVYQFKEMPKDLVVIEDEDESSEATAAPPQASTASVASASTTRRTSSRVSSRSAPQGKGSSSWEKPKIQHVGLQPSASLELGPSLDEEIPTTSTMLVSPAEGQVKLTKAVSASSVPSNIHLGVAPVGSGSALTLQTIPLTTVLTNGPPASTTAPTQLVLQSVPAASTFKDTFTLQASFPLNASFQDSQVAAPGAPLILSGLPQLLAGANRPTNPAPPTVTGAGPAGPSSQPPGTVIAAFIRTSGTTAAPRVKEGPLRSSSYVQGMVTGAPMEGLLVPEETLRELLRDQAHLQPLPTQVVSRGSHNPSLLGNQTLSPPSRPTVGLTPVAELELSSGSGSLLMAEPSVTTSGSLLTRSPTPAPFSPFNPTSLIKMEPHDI
# How it was run: as §1
# ETV2 = molecular target: T5, ETV2 (Homo sapiens, UniProt O00321 1-342)
# T5 sequence: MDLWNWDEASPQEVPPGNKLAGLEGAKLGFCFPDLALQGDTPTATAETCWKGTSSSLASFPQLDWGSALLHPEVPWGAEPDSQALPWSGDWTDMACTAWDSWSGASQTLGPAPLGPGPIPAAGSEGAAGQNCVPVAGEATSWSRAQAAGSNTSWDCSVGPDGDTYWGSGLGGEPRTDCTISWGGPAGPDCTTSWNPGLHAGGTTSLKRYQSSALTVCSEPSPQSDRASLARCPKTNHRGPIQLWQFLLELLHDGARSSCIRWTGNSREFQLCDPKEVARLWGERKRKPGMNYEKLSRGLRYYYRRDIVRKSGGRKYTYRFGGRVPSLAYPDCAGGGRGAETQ
# How it was run: as §1
# ETV1 = ETV1 (Homo sapiens, UniProt P50549 1-477)
# ETV1, sequence (P50549 whole entry): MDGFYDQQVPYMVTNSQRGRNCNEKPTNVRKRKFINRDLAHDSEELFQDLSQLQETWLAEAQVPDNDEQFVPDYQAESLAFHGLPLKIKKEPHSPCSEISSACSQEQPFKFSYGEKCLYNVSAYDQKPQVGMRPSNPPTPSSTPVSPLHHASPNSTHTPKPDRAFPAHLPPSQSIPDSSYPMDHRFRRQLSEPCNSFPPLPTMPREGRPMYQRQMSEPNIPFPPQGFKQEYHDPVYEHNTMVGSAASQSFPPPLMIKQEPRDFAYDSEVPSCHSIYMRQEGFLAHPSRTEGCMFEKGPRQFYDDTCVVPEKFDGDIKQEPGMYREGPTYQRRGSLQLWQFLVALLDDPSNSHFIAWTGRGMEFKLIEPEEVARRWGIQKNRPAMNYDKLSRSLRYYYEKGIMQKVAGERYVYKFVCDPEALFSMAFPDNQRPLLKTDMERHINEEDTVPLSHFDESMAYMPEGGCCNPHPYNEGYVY
# How it was run: as §1
# ETV3L = molecular target: T6, ETV3L (Homo sapiens, UniProt Q6ZN32 1-361)
# T6 sequence: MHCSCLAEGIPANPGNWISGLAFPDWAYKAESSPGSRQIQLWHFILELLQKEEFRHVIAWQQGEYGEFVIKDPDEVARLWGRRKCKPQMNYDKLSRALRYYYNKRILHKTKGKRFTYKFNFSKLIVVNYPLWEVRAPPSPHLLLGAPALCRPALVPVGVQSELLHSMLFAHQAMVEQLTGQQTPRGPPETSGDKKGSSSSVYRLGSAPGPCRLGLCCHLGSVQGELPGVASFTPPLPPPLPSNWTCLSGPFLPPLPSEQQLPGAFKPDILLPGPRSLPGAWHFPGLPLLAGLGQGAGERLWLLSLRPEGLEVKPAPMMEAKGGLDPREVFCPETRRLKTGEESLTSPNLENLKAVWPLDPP
# How it was run: as §1
# SPDEF = molecular target: T7, SPDEF (Homo sapiens, UniProt O95238 1-335)
# T7 sequence: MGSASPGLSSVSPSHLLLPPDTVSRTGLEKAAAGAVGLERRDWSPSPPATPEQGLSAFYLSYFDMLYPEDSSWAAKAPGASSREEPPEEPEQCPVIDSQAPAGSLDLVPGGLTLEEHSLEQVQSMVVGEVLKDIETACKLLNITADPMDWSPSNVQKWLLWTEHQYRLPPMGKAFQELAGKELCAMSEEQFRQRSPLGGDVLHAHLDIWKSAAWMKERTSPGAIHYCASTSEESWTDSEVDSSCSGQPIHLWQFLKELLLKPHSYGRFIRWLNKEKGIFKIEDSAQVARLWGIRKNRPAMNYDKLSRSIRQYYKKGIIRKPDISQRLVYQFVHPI
# How it was run: as §1
# ETV3 = molecular target: T8, ETV3 (Homo sapiens, UniProt P41162-2 1-143)
# T8 sequence: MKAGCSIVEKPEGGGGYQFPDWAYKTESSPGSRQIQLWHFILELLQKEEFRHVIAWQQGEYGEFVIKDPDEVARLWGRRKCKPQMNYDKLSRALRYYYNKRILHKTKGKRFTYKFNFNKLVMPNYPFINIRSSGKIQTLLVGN
# How it was run: as §1
# ELK1 = molecular target: T9, ELK1 (Homo sapiens, UniProt P19419 1-428)
# T9 sequence: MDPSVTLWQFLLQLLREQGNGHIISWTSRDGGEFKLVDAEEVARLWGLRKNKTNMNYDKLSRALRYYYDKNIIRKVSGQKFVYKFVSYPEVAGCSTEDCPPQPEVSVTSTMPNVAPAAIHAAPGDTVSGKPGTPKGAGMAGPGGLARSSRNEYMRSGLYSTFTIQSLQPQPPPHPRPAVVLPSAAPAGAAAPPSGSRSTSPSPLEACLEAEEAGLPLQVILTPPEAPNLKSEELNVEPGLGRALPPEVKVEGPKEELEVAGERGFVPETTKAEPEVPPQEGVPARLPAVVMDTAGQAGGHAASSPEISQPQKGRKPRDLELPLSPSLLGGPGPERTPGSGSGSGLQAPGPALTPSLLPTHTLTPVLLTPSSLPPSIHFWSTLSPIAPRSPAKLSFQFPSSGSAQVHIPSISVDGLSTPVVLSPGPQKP
# How it was run: as §1
# SPIB = SPIB (Homo sapiens, UniProt Q01892 1-262)
# SPIB, sequence (Q01892 whole entry): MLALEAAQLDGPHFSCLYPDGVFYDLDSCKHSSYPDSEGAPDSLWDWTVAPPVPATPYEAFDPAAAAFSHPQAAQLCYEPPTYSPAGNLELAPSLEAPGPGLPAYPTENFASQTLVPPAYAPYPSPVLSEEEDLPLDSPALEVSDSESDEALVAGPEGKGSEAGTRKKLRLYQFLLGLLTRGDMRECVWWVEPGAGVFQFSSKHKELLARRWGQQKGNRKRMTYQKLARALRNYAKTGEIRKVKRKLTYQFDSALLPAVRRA
# How it was run: as §1
sequence,measurement,setting,value
GTTGGC,binding signal,SPIC,"1.09 fold enrichment (6-mer frequency, TF over GST control)"
GTTGTC,binding signal,SPIC,"1.1 fold enrichment (6-mer frequency, TF over GST control)"
same,binding signal,ELK4,"1.02 fold enrichment (6-mer frequency, TF over GST control)"
GACTCG,binding signal,SPIC,"1.02 fold enrichment (6-mer frequency, TF over GST control)"
CCTAGG,binding signal,GABPA,"1.04 fold enrichment (6-mer frequency, TF over GST control)"
same,binding signal,ERG,"1 fold enrichment (6-mer frequency, TF over GST control)"
same,binding signal,ELF1,"1.07 fold enrichment (6-mer frequency, TF over GST control)"
same,binding signal,SPIC,"1.1 fold enrichment (6-mer frequency, TF over GST control)"
same,binding signal,ELF4,"1.07 fold enrichment (6-mer frequency, TF over GST control)"
same,binding signal,ELK4,"1.04 fold enrichment (6-mer frequency, TF over GST control)"
same,binding signal,ETV2,"1.03 fold enrichment (6-mer frequency, TF over GST control)"
same,binding signal,ETV1,"1.02 fold enrichment (6-mer frequency, TF over GST control)"
same,binding signal,ETV3L,"1.03 fold enrichment (6-mer frequency, TF over GST control)"
same,binding signal,SPDEF,"1.02 fold enrichment (6-mer frequency, TF over GST control)"
same,binding signal,ETV3,"1.1 fold enrichment (6-mer frequency, TF over GST control)"
GCCCTG,binding signal,ELK1,"1.12 fold enrichment (6-mer frequency, TF over GST control)"
same,binding signal,ERG,"1 fold enrichment (6-mer frequency, TF over GST control)"
same,binding signal,ELF1,"1.06 fold enrichment (6-mer frequency, TF over GST control)"
same,binding signal,SPIB,"1.07 fold enrichment (6-mer frequency, TF over GST control)"
same,binding signal,SPIC,"1.11 fold enrichment (6-mer frequency, TF over GST control)"
same,binding signal,ELK4,"1.04 fold enrichment (6-mer frequency, TF over GST control)"
same,binding signal,ETV2,"1 fold enrichment (6-mer frequency, TF over GST control)"
same,binding signal,ETV3L,"1.08 fold enrichment (6-mer frequency, TF over GST control)"
same,binding signal,ETV3,"1.04 fold enrichment (6-mer frequency, TF over GST control)"
